Hits are enriched below; roughly 4.1% of the tested compounds scored in any of these assays.
DAX1 inh-1 – inhibitors of human orphan nuclear receptor DAX1 (NR0B1). HEK293 Gal4-DAX1 luciferase reporter, luminescence. P51843. inhibition, % at 6.75 µM. hit rate 0.99% among 340,000;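 active = inhibition above the mean over all tested compounds plus 3 SD, cut at about 4.2% in these data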;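 note: 0% = DAX1-transfected cells with DMSO and 100% = empty-vector control cells with DMSO; inhibition shows as a rise in luminescence from relieved DAX1 repression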
Target sequence (P51843 207-470 limits assumed): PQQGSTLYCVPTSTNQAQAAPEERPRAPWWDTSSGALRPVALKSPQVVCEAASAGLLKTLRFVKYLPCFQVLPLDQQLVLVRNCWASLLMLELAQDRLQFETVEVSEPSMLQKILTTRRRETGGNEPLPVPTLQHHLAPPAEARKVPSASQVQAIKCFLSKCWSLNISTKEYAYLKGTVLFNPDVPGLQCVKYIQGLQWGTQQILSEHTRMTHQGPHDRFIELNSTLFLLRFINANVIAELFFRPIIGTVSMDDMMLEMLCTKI
DAX1 inh-2 – blocks DAX1 repression of SF-1 activated StAR promoter; HEK293T StAR-luciferase reporter, SF-1/DAX-1 repression relief; inhibition, % at 6.8 µM; hit rate 1.1% among 370,000; AID 652010;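 active = inhibition above the mean over all tested compounds plus 3 SD, cut at about 3.6% in these data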;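 note: 0% = DAX-1 cells with DMSO and 100% = cells lacking DAX-1 with DMSO; higher inhibition means more luminescence from relief of DAX-1 repression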
ssDAF-12 act – activates DAF-12 receptor from parasite S. stercoralis. AID 652126. activation, % at 6.8 µM. HEK293 ssDAF-12/GRIP1 lit1-tk-luc reporter, luminescence; % of 3 µM dafachronic acid response. hit rate 1% among 370,000;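 active = activation above the mean over all tested compounds plus 3 SD, cut at about 0.9% in these data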;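 note: 0% = DMSO-only wells and 100% = 3 µM delta7-dafachronic acid wells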
hcDAF12 agonist – activates DAF-12 receptor from parasite H. contortus; HEK293 hcDAF-12 lit1-tk-luc reporter, luminescence; 0% DMSO, 100% Δ7-dafachronic acid; AID 652067; hit rate 1.4% among 370,000; activation, % at 6.8 µM;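 active = activation above the mean of all tested compounds plus 3 SD, cut at about 5.5% in these data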;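 note: 100% = response to 3 µM Δ7-dafachronic acid high control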
PolyA inh – blocks polyadenylation in yeast reporter cells. hit rate 0.02% among 300,000. activity score, % at 12 µM. S. cerevisiae SKY197-pL101 polyadenylation reporter, beta-gal luminescence; efflux-impaired pdr1/pdr3 knockout yeast; score 100 = 6 SD above DMSO. AID 1875;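 active = lowest replicate activity score at least 50, where 100 means six control SD above control mean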;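 note: yeast exposed to compound for 9 h at 30 °C; higher score means more reporter readthrough which indicates perturbed polyadenylation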
hgDAF12 agonist – agonists of H. glycines DAF-12 nuclear receptor; HEK293 GAL4-hgDAF12 UAS-luciferase reporter, agonist luminescence; normalized to butyrate control; activation, % at 6.8 µM; hit rate 1.8% among 370,000; AID 687014;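 active = activation above a cutoff set at the mean of all screened compounds plus 3 SD, cut at about 10% in these data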;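 note: 0% = DMSO wells and 100% = sodium butyrate wells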
DAX1 conf – NR0B1 (human) inhibition, confirmation. HEK293T StAR-promoter luciferase reporter, SF-1/DAX-1 repression. shares compounds with DAX1 inh-2. hit rate 87% among 2,400. inhibition, % at 6.8 µM. AID 652134;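 active = inhibition above the average of every tested compound plus 3 SD, cut at about 3.8% in these data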;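 note: 0% = DAX-1 cells with DMSO and 100% = no DAX-1 control cells with DMSO; active compounds raise luminescence by relieving repression of the StAR reporter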
Target sequence (P51843 whole entry, looked up): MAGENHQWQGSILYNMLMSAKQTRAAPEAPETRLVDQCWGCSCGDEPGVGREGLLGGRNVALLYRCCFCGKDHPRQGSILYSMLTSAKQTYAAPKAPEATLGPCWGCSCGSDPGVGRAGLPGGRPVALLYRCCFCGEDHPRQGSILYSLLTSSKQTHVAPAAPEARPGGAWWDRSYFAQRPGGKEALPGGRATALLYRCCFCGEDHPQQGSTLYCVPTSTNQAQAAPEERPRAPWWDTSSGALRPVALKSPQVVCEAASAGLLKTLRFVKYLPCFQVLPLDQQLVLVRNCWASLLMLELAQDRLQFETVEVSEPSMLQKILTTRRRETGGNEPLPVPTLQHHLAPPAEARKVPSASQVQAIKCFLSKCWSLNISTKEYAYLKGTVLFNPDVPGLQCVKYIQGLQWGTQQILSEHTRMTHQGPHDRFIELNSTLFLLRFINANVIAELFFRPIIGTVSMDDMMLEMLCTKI
SF1 mutant ctr – nonselective inhibitor or artifact in SF-1 mutant DAX1 counter-screen | shares compounds with DAX1 inh-2 | HEK293 StAR-luciferase, SF-1 AF2 mutant, luminescence | inhibition, % at 6.8 µM | hit rate 78% among 2,400 | AID 652136;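 active = inhibition above the mean of all tested compounds plus 3 SD, cut at about 3% in these data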;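 note: 0% = DAX-1 transfected cells with DMSO and 100% = cells without DAX-1 with DMSO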
LXR ag – activates human LXR-beta, counter-screen for hcDAF-12 agonists. shares compounds with hcDAF12 agonist. activation, % at 6.8 µM. HEK293 Gal4-LXR tk-luc reporter, luminescence, 24 h; normalized: DMSO 0%, positive control 100%. 3,400 tested, under 10 active;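 active = mean percent activation of the reporter above a cutoff set as the average over tested compounds plus their standard deviation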
hcDAF12 ag – hcDAF-12 agonism, confirmation assay; shares compounds with hcDAF12 agonist; HEK293 hcDAF-12 lit1-tk-luc reporter, luminescence; % of Δ7-dafachronic acid response; activation, % at 6.8 µM; hit rate 61% among 3,400;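 active = mean activation across triplicate tests above the threshold derived from the earlier primary screen, cut at about 5.5% in these data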;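 note: 0% = DMSO only wells and 100% = 3 µM Δ7-dafachronic acid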
* = called active by the depositor; · = not tested or not shown.

SMILES | DAX1 inh-1 | DAX1 inh-2 | ssDAF-12 act | hcDAF12 agonist | PolyA inh | hgDAF12 agonist | DAX1 conf | SF1 mutant ctr | LXR ag | hcDAF12 ag
CN(Cc1nc2ccccc2c(=O)[nH]1)C(=O)c1ccc(S(=O)(=O)N(C)C)cc1 | 0.7 | -0.5 | -1.4 | -2.6 | 4.9 | 0.1 | · | · | · | ·
Clc1ccc(OCc2nc(-c3ccccn3)no2)c(Br)c1 | -1.2 | 6.7* | 0.4 | 6.8* | 1.1 | 6.4 | 18.1* | 8.1* | 1.5 | 10.2*
O=C(CN1C(=O)CSc2ccc(S(=O)(=O)N3CCOCC3)cc21)NCCCN1CCCCC1 | 0.0 | -0.5 | -1.3 | -1.1 | -2.7 | 0.4 | · | · | · | ·
CCCc1nc2ccc(C)cn2c1Cc1ccccc1 | · | 4.6* | 1.3* | 7.2* | · | 6.7 | 2.4 | 3.8* | 0.4 | 7.3*
O=C(/C=C(\Nc1cccc(OC(F)F)c1)c1ccccc1)c1ccccc1 | · | 2.1 | -0.9 | 1.4 | · | 5.7 | · | · | · | ·
Cc1cccc(CCNC(=O)c2cccc(N3CCCC3=O)c2)c1 | 0.6 | 7.3* | -0.1 | 7.4* | 0.2 | 11.3* | 9.5* | 4.0* | 0.9 | 7.2*
O=C(NCc1ccccc1)[C@H]1CCCN1C(=O)[C@H]1CCCN1C(=O)c1ccccc1C(F)(F)F | · | 1.2 | -0.6 | 1.1 | · | -0.6 | · | · | · | ·
CCCCCCCC(=O)N[C@H]1CC[C@@]23CCCN2C(=O)CCC[C@H]3[C@H]1C | · | · | -1.8 | 0.1 | · | -1.0 | · | · | · | ·
Nc1[nH]n(-c2ccccc2)c(=O)c1N=Nc1ccc2c(c1)OCCO2 | -1.1 | 5.0* | 2.1* | 9.4* | -4.0 | 15.3* | 12.9* | 6.0* | 1.9 | 11.7*
COc1ccc(OCc2cc(C(=O)NC(C)Cn3cncn3)no2)c(Cl)c1 (stereo not given) | 1.5 | 6.0* | 0.9* | 6.7* | 3.0 | 10.6* | 2.9 | 0.6 | 0.3 | 6.8*
Clc1ccccc1OCc1nc(-c2ccccn2)no1 | 0.5 | 5.7* | 0.6 | 6.6* | -8.4 | 11.2* | 13.8* | 6.6* | 1.2 | 7.8*
Fc1ccc(-c2cnn3c(-c4cccs4)ccnc23)cc1 | 4.9* | 7.2* | 3.9* | 32.0* | 5.9 | 33.0* | 18.1* | 11.3* | 2.1 | 23.1*
Cc1cccc(OCC(=O)Nc2nccs2)c1C | 1.9 | 12.2* | 0.6 | 8.6* | -1.1 | 12.0* | 13.4* | 8.0* | 1.2 | 6.4*
CCN1C(=O)C(=O)N(CC(=O)N2CCC(C)Sc3ccccc32)C1=O (stereo not given) | 0.4 | 0.9 | -1.8 | -0.7 | · | 1.6 | · | · | · | ·
CCc1ccc(-c2cc(C(=O)Nn3cnnc3)c3ccccc3n2)cc1 | -4.5 | 6.0* | 0.8 | 11.0* | 4.5 | 6.4 | 10.8* | 4.2* | 0.7 | 11.3*
O=C(Nc1cccc([N+](=O)[O-])c1)c1ccncc1 | 0.4 | 0.4 | -1.1 | -1.8 | 10.2 | -1.7 | · | · | · | ·
COc1ccc2sc(NCc3ccccc3)nc2c1 | 1.5 | 6.5* | -0.1 | 7.1* | -12.0 | 5.6 | 7.1* | 6.6* | 0.7 | 4.1
COc1ccccc1-c1nnc(SCC(=O)c2c(N)n(C3CC3)c(=O)[nH]c2=O)o1 | 1.5 | -1.0 | 0.1 | 4.5 | · | 2.0 | · | · | · | ·
O=C(CCCCCNC(=O)N1CCn2c1nc1ccccc12)NCc1ccc(F)cc1 | 0.2 | 0.0 | 0.0 | -0.1 | 6.7 | -2.9 | · | · | · | ·
O=[N+]([O-])c1cccn2cc(-c3ccc(Br)cc3)nc12 | 0.2 | 1.6 | -0.3 | 4.1 | -37.8 | 4.4 | · | · | · | ·
COc1ccc(-c2csc(Nc3ccc(Oc4ccccc4)cc3)n2)cc1 | · | -2.6 | -1.5 | -1.6 | · | -1.6 | · | · | · | ·
COc1cccc(NC(=O)Nc2nccc(C)n2)c1 | -1.7 | 5.0* | -0.2 | 8.1* | -9.6 | 13.1* | 12.6* | 5.3* | 1.4 | 3.6
CN(C)c1ccc(CC(=O)N2CCCCC2c2cc(C(=O)Nc3cccc4c3CCCC4)no2)cc1 (stereo not given) | · | -0.7 | -1.5 | -0.4 | · | -2.5 | · | · | · | ·
CN(C)C=Nc1nc2c(Br)ccc(Br)c2cc1C(=O)NCC(C)(C)C | · | -1.1 | -0.2 | 0.4 | · | -3.3 | · | · | · | ·
O=C(c1cc([N+](=O)[O-])ccc1Cl)N1CCc2ccccc21 | -0.2 | -0.8 | -0.4 | 1.4 | 26.2 | 2.8 | · | · | · | ·
SMILES | DAX1 inh-1 | DAX1 inh-2 | ssDAF-12 act | hcDAF12 agonist | PolyA inh | hgDAF12 agonist | DAX1 conf | SF1 mutant ctr | LXR ag | hcDAF12 ag
Cc1cccc(C(=O)O/N=C(\N)c2ccccn2)c1 | -3.0 | -0.3 | -1.1 | -0.8 | 9.5 | -4.2 | · | · | · | ·
Cc1ccc(-c2noc(-c3cccs3)n2)cc1 | 3.2 | 6.2* | 0.5 | 8.9* | 2.4 | 16.3* | 16.4* | 11.1* | 2.2 | 15.5*
Cc1ccccc1-c1cc(-c2ccccc2O)on1 | 2.2 | 4.8* | 3.4* | 21.6* | -0.7 | 22.1* | 14.6* | 11.6* | 2.0 | 19.7*
NC(=O)c1ccsc1NC(=O)c1ccc2c(c1)CCCC2 | -0.3 | 6.8* | 2.5* | 14.2* | 12.5 | 18.8* | 11.5* | 7.8* | 2.3 | 20.6*
CC(C)(C)OC(=O)NCc1cc2c(cc1/C=C/S(=O)(=O)NC1CCCC1)OCO2 | · | -1.3 | -1.2 | -4.1 | · | 0.9 | · | · | · | ·
Cc1ccc(C(=O)Nc2nccs2)cc1 | 2.1 | 6.6* | 2.4* | 12.3* | -21.6 | 12.3* | 10.0* | 6.4* | 1.2 | 13.9*
CCC(CC)c1nnc(NC(=O)c2ccc3ccccc3n2)s1 | 2.3 | 4.6* | 2.1* | 10.8* | -12.3 | 9.9 | 10.2* | 6.8* | 0.9 | 11.1*
COc1ccc(OCCSc2ncccn2)cc1 | 2.0 | 4.8* | -0.6 | 6.9* | -6.3 | 12.3* | 11.2* | 7.8* | 1.1 | 6.6*
Cc1cc(N/C=C/C(=O)c2cccs2)ccc1F | 6.5* | 5.2* | 2.1* | 10.2* | 0.3 | 23.8* | 17.5* | 9.5* | 1.6 | 15.8*
COc1ccc(N=Nc2cc(C)ccc2O)cc1 | 1.2 | 5.0* | 0.2 | 7.1* | -10.6 | 25.1* | 15.5* | 6.2* | 2.1 | 7.3*
Cc1ccc(Nc2nnc(SCC(=O)Nc3cccc(S(=O)(=O)NC4=NCCCCC4)c3)s2)cc1 | -1.4 | 0.2 | -0.5 | 1.0 | 6.1 | 3.0 | · | · | · | ·
CCOc1ccc(NC(=O)CSc2nccn2Cc2ccco2)cc1 | 1.2 | -2.5 | -0.6 | 2.0 | -17.2 | 6.2 | · | · | · | ·
COc1ccc(C(=O)/C=C2\Sc3ccccc3N2C)cc1 | · | 5.7* | 5.9* | 18.9* | -23.5 | 28.4* | 16.1* | 9.8* | 2.2 | 18.3*
Cc1cc(NS(=O)(=O)c2ccc(NC(=O)CSc3nnc(-c4cccnc4)n3-c3ccccc3)cc2)nc(C)n1 | · | 0.1 | -0.8 | -1.3 | · | -0.8 | · | · | · | ·

High-throughput results from PubChem.
